Results published in ChEMBL document CHEMBL4513141, “CO-ADD screening of NIH (USA) - Clinical Collection” (2021).
Measured potencies and affinities stand elsewhere.

Legend:
Staphylococcus aureus = conditions: Concentration 20 uM; ASSAY_TEST Inhibition of Bacterial Growth; detection method Absorption (OD600); MEDIA CAMHB; plate type 384well; NBS; CORNING #3640; time 18 hr
Escherichia coli = conditions: Concentration 20 uM; ASSAY_TEST Inhibition of Bacterial Growth; detection method Absorption (OD600); MEDIA CAMHB; plate type 384well; NBS; CORNING #3640; time 18 hr

## CC(C)C[C@H](NC(=O)[C@@H](O)[C@H](N)Cc1ccccc1)C(=O)O [UBENIMEX]
Staphylococcus aureus
  Inhibition: 8.9%
Escherichia coli
  Inhibition: -1.57%

## CC(CCc1ccccc1)NCC(O)c1ccc(O)c(C(N)=O)c1.Cl (stereo unspecified) [LABETALOL HYDROCHLORIDE]
Staphylococcus aureus
  Inhibition: 13.4%
Escherichia coli
  Inhibition: 1.62%

## CC(=O)O.NCc1ccc(S(N)(=O)=O)cc1 [MAFENIDE ACETATE]
Staphylococcus aureus
  Inhibition: 12.98%
Escherichia coli
  Inhibition: 1.36%

## Cl.O=C(NCC1CCCCN1)c1cc(OCC(F)(F)F)ccc1OCC(F)(F)F (stereo unspecified)
Staphylococcus aureus
  Inhibition: 10.41%
Escherichia coli
  Inhibition: -6.42%

## O=C(CCCN1CC=C(n2c(=O)[nH]c3ccccc32)CC1)c1ccc(F)cc1 [DROPERIDOL]
Staphylococcus aureus
  Inhibition: 14.29%
Escherichia coli
  Inhibition: -7.37%

## COc1ccccc1OCC(O)COC(N)=O (stereo unspecified) [METHOCARBAMOL]
Staphylococcus aureus
  Inhibition: 12.79%
Escherichia coli
  Inhibition: -0.64%

## CO[C@H]1O[C@@H]2O[C@@]3(C)CC[C@H]4[C@H](C)CC[C@@H]([C@H]1C)[C@@]24OO3
Staphylococcus aureus
  Inhibition: 8.78%
Escherichia coli
  Inhibition: 13.66%

## CN1CCCC(n2nc(Cc3ccc(Cl)cc3)c3ccccc3c2=O)CC1.Cl (stereo unspecified) [AZELASTINE HYDROCHLORIDE]
Staphylococcus aureus
  Inhibition: -20.95%
Escherichia coli
  Inhibition: 3.65%

## COC(=O)CCc1ccc(OCC(O)CNC(C)C)cc1.Cl (stereo unspecified) [ESMOLOL HYDROCHLORIDE]
Staphylococcus aureus
  Inhibition: 16.29%
Escherichia coli
  Inhibition: -0.36%

## Br.CN(C)CCCC1(c2ccc(F)cc2)OCc2cc(C#N)ccc21 (stereo unspecified) [CITALOPRAM HYDROBROMIDE]
Staphylococcus aureus
  Inhibition: 3.11%
Escherichia coli
  Inhibition: -2.5%

## COc1cc2nc(N3CCN(C(=O)C4CCCO4)CC3)nc(N)c2cc1OC (stereo unspecified) [TERAZOSIN]
Staphylococcus aureus
  Inhibition: 8.19%
Escherichia coli
  Inhibition: -0.53%

## Cl.NC12CC3CC(CC(C3)C1)C2 [AMANTADINE HYDROCHLORIDE]
Staphylococcus aureus
  Inhibition: 17.85%
Escherichia coli
  Inhibition: -0.07%

## CN(C)[C@@H]1C(=O)C(C(=O)NCN2CCCC2)=C(O)[C@@]2(O)C(O)=C3C(=O)c4c(O)cccc4[C@@](C)(O)C3CC12 (stereo partly specified)
Staphylococcus aureus
  Inhibition: 23.2%
Escherichia coli
  Inhibition: 5.47%

## CC(Cc1ccc(O)c(O)c1)(NN)C(=O)O.O (stereo unspecified)
Staphylococcus aureus
  Inhibition: 16.15%
Escherichia coli
  Inhibition: 3.56%

## COc1cc(C[C@@H](CO)[C@H](CO)Cc2ccc(O)c(OC)c2)ccc1O [(+)-SECOISOLARICIRESINOL]
Staphylococcus aureus
  Inhibition: 14.2%
Escherichia coli
  Inhibition: -3.86%

## COc1nc(C)nc(Cl)c1NC1=NCCN1.Cl [MOXONIDINE HYDROCHLORIDE]
Staphylococcus aureus
  Inhibition: -14.16%
Escherichia coli
  Inhibition: 3.63%

## CCC(=C(c1ccccc1)c1ccc(OCCN(C)C)cc1)c1ccccc1
Staphylococcus aureus
  Inhibition: 2.87%
Escherichia coli
  Inhibition: 6.04%

## NNCCc1ccccc1.O=S(=O)(O)O [PHENELZINE SULFATE]
Staphylococcus aureus
  Inhibition: -0.33%
Escherichia coli
  Inhibition: 5.31%
